From PubChem BioAssay AID1220 (Sanford-Burnham Center for Chemical Genomics, 2008)
Among all 190,000 compounds or so, about 1,300 (0.68%) were called active. Rule as the data show it: active = inhibition above about 50%; inactive = the rest. The sample as a whole holds a higher share of actives than the screen did.

target: Mannose-6-phosphate isomerase (Homo sapiens) (UniProt P34949); test: MPI inhibition at elevated mannose 6-phosphate – biochemical, fluorescence intensity, high mannose 6-phosphate, primary screen (AID 1220); details: recombinant PMI enzyme, coupled fluorescence intensity; at 20 µM; stronger effect = higher value
Sequence (P34949 whole entry, looked up): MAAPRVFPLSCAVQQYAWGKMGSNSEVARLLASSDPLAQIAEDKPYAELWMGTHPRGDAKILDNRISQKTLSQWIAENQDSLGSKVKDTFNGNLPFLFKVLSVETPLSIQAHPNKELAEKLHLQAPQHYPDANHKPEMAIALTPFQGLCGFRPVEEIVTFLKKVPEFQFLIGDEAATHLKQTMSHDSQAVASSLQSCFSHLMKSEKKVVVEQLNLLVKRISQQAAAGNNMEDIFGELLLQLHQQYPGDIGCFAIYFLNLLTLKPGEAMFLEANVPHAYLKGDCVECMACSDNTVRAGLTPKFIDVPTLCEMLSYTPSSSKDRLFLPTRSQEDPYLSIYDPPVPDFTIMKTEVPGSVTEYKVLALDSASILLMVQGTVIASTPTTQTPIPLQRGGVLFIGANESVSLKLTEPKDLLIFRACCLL

SMILES | inhibition
CCC(=O)Nc1c(C#N)c2nc3ccccc3nc2n1-c1ccccc1C | 24.5% (inactive)
Cc1ccc(N2CCN(C(=S)c3ccc(-c4cccc([N+](=O)[O-])c4)o3)CC2)cc1 | 26.5% (inactive)
COc1ccc2c(c1O)-c1ccccc1CCN(C)C2 | 7.3% (inactive)
COC(=O)Cc1c(C)c2ccc(OCC(=O)N(C)C)cc2oc1=O | -8.1% (inactive)
CCCNS(=O)(=O)c1ccc(CCC(=O)Nc2ccc3c(c2)OCCO3)cc1 | 50.1% (active)
Oc1cc2c(cc1C(c1ccc(Br)cc1)N1CCCC1)OCO2 (stereo not given) | 68.1% (active)
Cc1ccc([N+](=O)[O-])cc1S(=O)(=O)NCCc1c(C)[nH]c2c(C)cccc12 | -3% (inactive)
CC1Cc2nc(SCC(=O)N3CCCC3)n(C)c(=O)c2S1 (stereo not given) | 9.6% (inactive)
COCCNC(=O)C(C(=O)c1ccc(F)cc1)n1cc(C)ccc1=O (stereo not given) | 19.5% (inactive)
COc1cc(/C=N/NC(=O)c2cc(C)n(-c3ccc(F)cc3)c2C)cc(OC)c1O | 51.9% (active)
CCOC(=O)C1CCN(C(=S)Nc2cc(C)ccc2C)CC1 | 7.3% (inactive)
CN(C)CCNC(=O)c1c(O)c2c([nH]c1=O)CCCC2 | 15.6% (inactive)
O=C(Nc1cccc(NC(=O)c2ccc3c(c2)OCO3)c1)c1ccccc1 | 6.5% (inactive)
O=C1c2ccccc2-n2c1nc1ccccc1c2=O | 50.7% (active)
O=C(CCCn1c(=O)oc2ccccc21)NC1CCCCCC1 | -6.9% (inactive)
Cc1ccnc(NC(c2cccnc2)c2ccc3cccnc3c2O)c1 (stereo not given) | 18% (inactive)
S=C(c1ccc2c(c1)OCO2)N1CCCCCC1 | 3.6% (inactive)
O=C(NCc1ccccc1)C1=C[C@@H](c2ccc(C(F)(F)F)cc2)C[C@@H](OCc2ccc(CO)cc2)O1 | 50.2% (active)
CCNc1nc(NCC)n2c(SCC(=O)c3ccc(C(C)C)cc3)nnc2n1 | -21% (inactive)
O=C(c1ccc(N2CCOCC2)cc1[N+](=O)[O-])N1CCOCC1 | 7.3% (inactive)
Cc1ccccc1/C=N\NC(=O)c1ccccc1-n1cccc1 | 15.6% (inactive)
CCNC(=S)Nc1ccc(Cl)c(C(F)(F)F)c1 | 7.2% (inactive)
Cc1ccc2c(c1)nnn2C1CCN(S(=O)(=O)c2ccc(C(=O)N3CC(C)CC(C)C3)cc2)CC1 (stereo not given) | 10.4% (inactive)
CCN1C(=O)/C(=C/C=C2/Sc3ccccc3N2CCO)SC1=S | 8.4% (inactive)
O=C(CNc1ccc2ccccc2c1)N/N=C/c1ccc([N+](=O)[O-])o1 | 46.2% (inactive)
